Only some compounds are listed: those with a hit (about 11% of all), similar ones and a draw of the others.
HP1b binding inh – HTS for Inhibitors of HP1-beta Chromodomain Interactions with Methylated Histone Tails | Chromobox protein homolog 1 (Homo sapiens), P83916 | AlphaScreen HP1-beta / biotin-H3K9me3 peptide binding | Potency, µM (top dose mostly 114 µM), for inactives: at the highest dose activity change, negative = inhibition, most hits filed as inhibitors | 390,000 tested, 0.56% active; further: nearly all actives have a fitted effect of over 70% in size
Target sequence (P83916 whole entry, looked up): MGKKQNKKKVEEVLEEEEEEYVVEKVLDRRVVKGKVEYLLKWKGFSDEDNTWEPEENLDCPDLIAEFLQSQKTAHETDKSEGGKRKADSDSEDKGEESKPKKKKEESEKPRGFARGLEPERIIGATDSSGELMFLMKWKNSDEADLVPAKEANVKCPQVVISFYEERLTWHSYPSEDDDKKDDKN
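AlphaScreen: HP1-beta (50 nM) preformed 30 min with biotin-H3(1-18)K9me3 peptide (50 nM) in PBS pH 7.4, 0.01% Tween-20. Compound added for 30 min at RT, then streptavidin donor/nickel chelate acceptor beads (10 ug/mL) for 30 min.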
JMJD2A Tudor inh – qHTS Assay for Inhibitors of JMJD2A-Tudor Domain | 390,000 tested, 4.4% active | Potency, µM (doses to about 114 µM), for inactives: top-dose activity change, negative = inhibition, actives largely listed as inhibitors | Lysine-specific demethylase 4A (Homo sapiens), O75164 | AlphaScreen JMJD2A-Tudor / H3K4me3 peptide binding | AID 504339, 2011; further: on the % scale 0 is the no-effect control and ±100 the full control effect; nearly all actives have a fitted effect of over 50% in size
G9a inh – qHTS Assay for Inhibitors of Histone Lysine Methyltransferase G9a | 350,000 tested, 8.8% active | Potency, µM (top dose mostly 102 µM), inactives show at the highest dose activity, negative = inhibition, usual class: inhibitors | AID 504332, 2011 | G9a H3K9 monomethylation, AlphaScreen, 2 h | Histone-lysine N-methyltransferase EHMT2 (Homo sapiens), Q96KQ7; further: on the % scale 0 is the no-effect control and ±100 the full control effect; nearly all actives have a fitted effect of over 75% in size
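Methyltransferase reactions run at room temperature for 2 h (20 nM enzyme, 500 nM biotin-H3K9 peptide, 20 uM SAM) after a 15 min compound preincubation; product detected by AlphaScreen beads and anti-H3K9me1 antibody.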
PLK1 PBD block – qHTS for Inhibitors of PLK1-PDB (polo-like kinase 1 - polo-box domain): Primary Screen; Potency, µM, for inactives: max response, negative = inhibition, actives largely listed as inhibitors; Plk1 PBD binding of FITC phosphopeptide, fluorescence polarization; 360,000 tested, 2.8% active; Serine/threonine-protein kinase PLK1 (Homo sapiens), P53350; further: series mostly up to about 57 µM; on the % scale 0 is the no-effect control and ±100 the full control effect; nearly all actives have a fitted effect of over 65% in size
VDR inhibitor – Inhibitors of the vitamin D receptor (VDR): qHTS. Vitamin D3 receptor (Homo sapiens), P11473. Potency, µM, for the others: max response, negative = inhibition, hits mostly inhibitors. 400,000 tested, 0.93% active. VDR-SRC2-3 peptide fluorescence polarization, 2 h. AID 504847, 2011; further: on the % scale 0 is the no-effect control and ±100 the full control effect
Target sequence (P11473 whole entry, looked up): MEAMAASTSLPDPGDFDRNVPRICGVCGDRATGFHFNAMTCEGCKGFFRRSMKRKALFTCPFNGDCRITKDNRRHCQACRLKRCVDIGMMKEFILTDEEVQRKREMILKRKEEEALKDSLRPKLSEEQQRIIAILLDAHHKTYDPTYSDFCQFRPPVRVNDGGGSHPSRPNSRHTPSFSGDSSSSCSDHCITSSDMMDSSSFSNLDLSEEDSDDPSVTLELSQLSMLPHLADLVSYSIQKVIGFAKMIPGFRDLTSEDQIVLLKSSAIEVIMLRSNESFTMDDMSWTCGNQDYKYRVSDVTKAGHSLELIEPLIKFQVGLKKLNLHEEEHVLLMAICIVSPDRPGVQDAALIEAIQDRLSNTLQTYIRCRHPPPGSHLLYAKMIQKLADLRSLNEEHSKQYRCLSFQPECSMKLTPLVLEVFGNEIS
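Inhibition of the VDR/SRC2-3 peptide interaction is quantified by fluorescence polarization. Compounds (23 nl, pintool) incubate with the reagents for 2 hours at ambient room temperature.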
BAZ2B block – qHTS Assay for Inhibitors of BAZ2B | Bromodomain adjacent to zinc finger domain protein 2B (Homo sapiens), Q9UIF8 | AlphaScreen BAZ2B-H3K14Ac peptide displacement | Potency, µM (top dose mostly 114 µM), for the others: at the highest dose activity change, negative = inhibition, most hits filed as inhibitors | 360,000 tested, 4.4% active | AID 504333, 2011; further: on the % scale 0 is the no-effect control and ±100 the full control effect; nearly all actives have a fitted effect of over 60% in size
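BAZ2B (50 nM) with biotin-H3(5-23)K14Ac peptide (50 nM) in PBS pH 7.4, 0.01% Tween-20, preformed 30 min, then compound 30 min at room temperature; top concentration 110uM. AlphaScreen streptavidin donor/nickel chelate acceptor beads (10 ug/mL final), 20 min dark, signal read.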
Active calls of the source: *; u = inconclusive; x = no result shown; ! = not confirmed by another sample; [ ] = another dose, or the depositor's remark. The call rests on the fitted dose curve; in most records, active means well fitted curve in the direction sought with a large enough effect; inconclusive means small, poorly fitted or top-dose-only effect, or another doubt; inactive means no such curve, though single readings can be large; an effect the other way counts as inactive or inconclusive. Potency means the concentration at half of the fitted maximal effect.

SMILES	HP1b binding inh	JMJD2A Tudor inh	G9a inh	PLK1 PBD block	VDR inhibitor	BAZ2B block
O=C(c1ccco1)N1CCC[C@@]2(CCN(c3cccc(-c4ccccc4)c3)C2)C1	x	x	-6.6%[12.7 µM]	x	28.2µM*	x
Cc1nc(SCC(=O)Nc2ccc3c(c2)OCCO3)nc(C)c1C	55.9%	-9.0%	22.4µM*	u	5.6%	-11.0%
O=S1(=O)C=C[C@H](COCc2ccccc2)N1	x	x	x	-5.6%	x	x
CCc1c(C)nc2nncn2c1Nc1ccc(C)c(F)c1	33.5%	-13.8%	4.2%[59 µM]	x	-10.2%	1.5%
CC1(C)CC(=O)C=C(c2cccc(OC(=O)c3ccc(Br)cc3)c2)C1=O	x	x	x	-3.7%	x	x
CCn1c(C(=O)N2CCC(C(=O)NCCc3ccccc3)CC2)cc2sccc21	24.0%	-8.4%	u	x	-2.7%	0.9%
CC1CN(C(C)C)C(C)CC1OC(=O)c1ccccc1 (stereo unspecified)	29.6%	-6.8%	11.1%	-5.2%	-7.0%	-6.0%
CC1=NN(c2ccccc2)C(=O)/C1=C\C=C1/N(C)c2ccccc2C1(C)C	u	31.6µM*	11.2µM*	25.1%	-9.2%	10µM*
Cn1nccc1C(=O)OCC(=O)Nc1ccccc1Cl	1.8%	4.3%	-0.8%	3.5%	12.1%	-2.0%
COc1cc(C=C2C(=O)OC(C)(C)OC2=O)cc(Cl)c1OCC(=O)Nc1ccccc1	-17.2%	u	-3.4%	u	6.4%	-25.1%
CCOC(=O)c1ccc2c(c1)nc(SCC(=O)c1ccco1)n2CC	27.8%	u	u	u	u	-12.3%
Cc1ccc(C)c(NC(=O)c2cc(S(=O)(=O)N3CCCCC3)ccc2N2CCOCC2)c1	33.2%	-17.2%	18.8%[12.7 µM]	-2.7%	-8.8%	11.5%
Cc1ccc(S(=O)(=O)N2CCC(C(=O)OCC(=O)NC(C)c3ccc(F)cc3)CC2)cc1C (stereo unspecified)	50.5%	-5.7%	-8.8%[12.7 µM]	2.2%	8.8%	-5.7%
COC(=O)c1ccccc1-c1ccc(C=O)o1	26.9%	-2.8%	-44.0%	-2.5%	2.8%	4.0%
OCCCNc1nc(-c2ccccc2)nc2c1oc1ccccc12	0.8%	-9.4%	50.1µM*	-8.2%	-10.1%	u
CN(C(=O)CSc1nnc(-c2ccccc2)n1C)C1CCS(=O)(=O)C1 (stereo unspecified)	4.5%	-28.8%	21.0%[12.7 µM]	26.7µM*	-6.4%	-2.4%
CCN(CCNC(=O)C1CCCN(Cc2nc(-c3ccc(OC)cc3)oc2C)C1)c1ccccc1 (stereo unspecified)	-42.0%	31.6µM*	-32.5%[12.7 µM]	-0.9%	4.1%	11.2µM*
O=C(Nn1c(COc2ccccc2)nc2ccccc2c1=O)C(Cl)(Cl)Cl	-1.0%	-12.1%	50.1µM*	-28.7%	u	0.3%
CC(C)CN(C(=O)COC(=O)C1c2ccccc2Oc2ccccc21)C1CCS(=O)(=O)C1 (stereo unspecified)	9.5%	-18.7%	-33.9%[59 µM]	-2.9%	1.8%	-5.4%
CCc1ccc(/C=C2/SC(=S)N(CCC(=O)Nc3cccc(C(=O)O)c3)C2=O)cc1	-4.3%	50.1µM*	x	u	4.8%	35.5µM*
CC(=Cc1ccccc1)C=C1SC(=S)N(CCCC(=O)Nc2ccc(C(=O)O)cc2)C1=O	x	x	x	23.8µM*	x	x
Cc1c(C(=O)O)[nH]c2ccc([N+](=O)[O-])cc12	u	79.4µM*	u	u	-5.9%	79.4µM*
Cc1csc2nc(CN3CCN(CC(=O)N(C)C)CC3)cc(=O)n12	40.8%	0.7%	44.7µM*	-0.4%	-4.9%	7.8%
CO[C@H]1/C=C/O[C@@]2(C)Oc3c(C)c(O)c4c(O)c(c(/C=N/N5CCN(C)CC5)c(O)c4c3C2=O)NC(=O)/C(C)=C\C=C\[C@H](C)[C@H](O)[C@@H](C)[C@@H](O)[C@@H](C)[C@H](OC(C)=O)[C@@H]1C	x	x	20µM*	x	-9.4%	x
CCc1cnc2c(c1SCC(=O)NCc1ccccc1)c(=O)n(C)c(=O)n2C	34.9%	-4.9%	-21.8%[59 µM]	x	19.8%	0.0%
SMILES	HP1b binding inh	JMJD2A Tudor inh	G9a inh	PLK1 PBD block	VDR inhibitor	BAZ2B block
O=C(/C=C/c1ccccc1)c1ccccn1	13.7%	12.3%	u	-14.3%	39.8µM*	-37.3%
O=C(CSc1nc2[nH]ncc2c(=O)n1-c1ccc(Cl)c(Cl)c1)NCc1ccccc1Cl	-2.2%	-29.1%	u	-7.1%	2.3%	x
O=C(NCc1ccccc1Cl)c1ccc2c(c1)NC(=O)C(CS(=O)(=O)Cc1ccc(Cl)cc1)N2 (stereo unspecified)	-5.5%	u	28.2µM*	x	1.7%	-0.4%
COc1ccccc1NC(=O)CCCOc1cc(=O)n(C)c2ccccc12	44.2%	6.7%	1.5%[59 µM]	x	-14.9%	-16.8%
O=C(CCC(=O)N1CCN(c2ccccc2F)CC1)c1ccc(F)cc1	12.5%	-12.7%	x	-1.2%	-11.1%	-2.1%
COc1ccc(N2CCN(CCNC(=O)Nc3ccc(C)c(Cl)c3)CC2)cc1	2.0%	-27.8%	25.1µM*	-16.8%	-9.6%	-34.9%
C=C/C(C)=C/CC1C(=C)CCC2C(C)(C(=O)O)CCCC12C (stereo unspecified)	19.6%	56.2µM*	5.1%[12.7 µM]	18.9µM*	11.1%	-34.0%
Cc1ccc(S(=O)(=O)NCC(=O)NC2CC2)cc1	26.4%	-11.4%	32.4%	-5.5%	-11.7%	0.1%
COc1ccc(OC)c(CNC(=O)Cc2ccc(NC(=O)N3CCSc4ncccc43)cc2)c1	7.2%	-11.4%	-24.5%[59 µM]	x	7.6%	-14.1%
Cc1cccc(C(=O)n2cnnc2N)c1	32.9%	-4.2%	22.4µM*	-25.0%	-3.9%	-27.3%
N=C(N)SCc1cn(-c2ccccc2)nc1-c1ccc(Br)cc1	-10.2%	-27.3%	50.1µM*	-2.8%	1.1%	-30.8%
Cc1ccc(NC(=O)CSCC(=O)N2CCCc3ccccc32)cc1	32.5%	-1.7%	44.7µM*	1.1%	0.6%	8.8%
CC1(C)C(=O)N(CCN2CCC(C(=O)c3ccc(F)cc3)CC2)c2ccccc21	57.5%	-11.5%	20µM*!	1.6%	-9.1%	2.0%
CN1CCN(CC(O)COc2ccc(OCC(O)CN3CCN(C)CC3)cc2)CC1 (stereo unspecified)	14.3%	-6.9%[57.1 µM]	-6.3%[59 µM]	-6.8%	12.5%	-5.0%
S=C(NNc1ccnc2cc(Cl)ccc12)Nc1ccc(Cl)cc1Cl	u	u	u	u	79.4µM*	u
CC(CC=O)CCCC(C)(C)O (stereo unspecified)	x	x	-42.2%[2.33 µM]	x	-10.4%	x
Cc1cc(C)c2cc3c(N)c(C(=O)Nc4c(C)[nH]c(=O)[nH]c4=O)sc3nc2c1	89.3%	u	-14.9%	12.4%	2.9%	50.1µM*
Nc1cc(S(=O)(=O)Nc2ccccc2Cl)ccc1N1CCOCC1	33.7%	-5.6%	u	1.4%	-19.6%	3.6%
CCN(CC)CCN1C(=O)C2C(C(=O)Nc3ccc(C(C)C)cc3)C3C=CC2(O3)C1C(=O)NC1CCCCC1 (stereo unspecified)	-4.1%	-17.3%	u	4.5%	-6.0%	5.4%

Screens: PubChem BioAssay, National Center for Advancing Translational Sciences (NCATS)
